Reference: PubChem BioAssay AID1851 (National Center for Advancing Translational Sciences (NCATS), 2009)
In all, about 16,000 compounds went through this assay and about 2,600 (16%) were called active. Not shown: some 20% with an inconclusive outcome. A selection follows. A number with no mark means an inactive call. Calls come from the whole dose curve; as a rule, active = well fitted curve in the direction sought with a large enough effect; inconclusive = small, poorly fitted or top-dose-only effect, or effect the other way; inactive = no such curve, though single readings can be large or run the other way.

Each molecule was assayed against Cytochrome P450 2D6 (Homo sapiens) (UniProt P10635) (assay: Cytochrome panel assay with activity outcomes). Conditions: recombinant CYP, pro-luciferin dealkylation, luminescence, p450-cyp2d6; series mostly up to 57.1 µM; activity, negative = inhibition: at the top concentration.
% is set by controls: 0 for no effect and ±100 for the full control effect.

Cytochrome P450 2D6 (Homo sapiens), sequence (P10635 whole entry, looked up): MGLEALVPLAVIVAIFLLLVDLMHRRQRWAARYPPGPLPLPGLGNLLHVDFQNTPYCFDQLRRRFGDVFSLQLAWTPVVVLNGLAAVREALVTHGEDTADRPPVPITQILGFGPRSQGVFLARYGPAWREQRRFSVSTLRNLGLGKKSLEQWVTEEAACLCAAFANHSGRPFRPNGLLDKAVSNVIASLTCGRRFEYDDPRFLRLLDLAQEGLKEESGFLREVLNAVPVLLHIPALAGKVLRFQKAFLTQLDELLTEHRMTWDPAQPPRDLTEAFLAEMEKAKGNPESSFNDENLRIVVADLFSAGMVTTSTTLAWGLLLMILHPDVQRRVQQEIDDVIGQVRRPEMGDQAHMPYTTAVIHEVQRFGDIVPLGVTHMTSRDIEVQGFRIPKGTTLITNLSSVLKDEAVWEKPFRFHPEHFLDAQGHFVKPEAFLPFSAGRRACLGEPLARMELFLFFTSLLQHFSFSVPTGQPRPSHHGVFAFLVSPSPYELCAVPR

Row | SMILES | AC50 | activity, negative = inhibition
1 | COc1cc(CNCCc2c[nH]c3ccccc23)ccc1OCc1ccccc1F | 3.98 µM (active) | 
2 | CCOC(=O)Cc1cc(=O)n2[nH]c(C)c(C#N)c2n1 |  | -21%
3 | COCC(=O)N1CCC2(CC1)CCN(c1cccc(-c3ccccc3)c1)CC2 |  | -17.3%
4 | Cc1cccc(NC(=O)c2ccc([N+](=O)[O-])o2)n1 |  | -26.8%
5 | Cc1nc(-n2[nH]c3c(c2=O)CCCC3)[nH]c(=O)c1Cc1ccccc1 |  | 17.8%
6 | CC(C)NC[C@@H](O)COc1cccc2ccccc12 |  | -1.24%
7 | O=C(NCc1cn(-c2ccccc2)nc1-c1ccccc1)c1cc([N+](=O)[O-])cc([N+](=O)[O-])c1 |  | -2.14%
8 | COc1cc(-c2ccc(N=Nc3ccc4c(S(=O)(=O)O)cc(S(=O)(=O)O)c(N)c4c3O)c(OC)c2)ccc1N=Nc1ccc2c(S(=O)(=O)O)cc(S(=O)(=O)O)c(N)c2c1O |  | -16.2% [at 25.6 µM]
9 | C[C@@H](N1CCOCC1)[C@@](O)(c1ccccc1)c1ccccn1 |  | -15% [at 11.4 µM]
10 | O=[N+]([O-])c1ccc(N/N=C\c2cccn2-c2ccccc2)nc1 | 4.47 µM (active) | 
11 | CN1CCN(CCC=C2c3ccccc3Sc3ccc(S(=O)(=O)N(C)C)cc32)CC1 | 31.6 µM (active) | 
12 | O=C(CCc1ccccc1)NNC(=O)C1CCCCC1 |  | -6.85%
13 | Clc1ccc(-c2nnc(-c3ccco3)o2)cc1 |  | -8.43%
14 | C[C@]1(OC(=O)/C=C\c2ccccc2)C[C@@H](O)[C@@]2(O)C=CO[C@@H](O[C@H]3O[C@@H](CO)[C@@H](O)[C@@H](O)[C@@H]3O)[C@H]21 |  | -1.82% [at 25.6 µM]
15 | COc1cccc(-c2cc(NCc3cccs3)ncn2)c1 | 12.6 µM (active) | 
16 | CC(=O)CSc1nnc(Cc2ccc([N+](=O)[O-])cc2)o1 |  | -6.4%
17 | CCOC(=O)c1cc(-c2ccccc2)sc1NC(=O)c1ccc(OC)cc1 |  | -3.83%
18 | COc1ccc(/C=C/C(=O)Nc2nc(C)cc(C)n2)cc1OC |  | 7.99%
19 | C[C@H](NC[C@H](O)CP(=O)(O)Cc1ccccc1)c1ccc(Cl)c(Cl)c1 | 0.0501 µM (active) | 
20 | Nc1nc(Nc2ccccc2)nc2c1ncn2[C@@H]1O[C@@H](CO)[C@H](O)[C@@H]1O |  | 10.4%
21 | CCn1c(-c2nonc2NC(=O)c2ccccc2)nc2ccccc21 |  | 25.6%

Row | SMILES | AC50 | activity, negative = inhibition
22 | CCn1c(=O)cc(OCC(=O)Nc2cccnc2)c2ccccc21 | 6.31 µM (active) | 
23 | Cc1ccc(S(=O)(=O)NC(=O)c2cccn2C)cc1 |  | 3.13%
24 | Cc1cc(NCc2ccccn2)ccc1Br |  | -27.7%
25 | COc1ccc(N=Cc2ccc(CNS(=O)(=O)c3ccc(Cl)cc3)o2)cc1 |  | 15.2%
26 | COCCN=C1Sc2nc3c(C)cccc3cc2CN1Cc1ccco1 | 14.1 µM (active) | 
27 | CCOC(=O)C1CN(S(=O)(=O)c2cccc(C(F)(F)F)c2)c2cc(CC(=O)OC)ccc2O1 (stereo not drawn) | inactive | 
28 | COc1ccc(-n2c(=O)c(C)nc3cnc(Nc4ccccc4)nc32)cc1 |  | 3.53%
29 | CCOC(=O)c1cnn(-c2nc(-c3cccc(F)c3)cs2)c1C(F)(F)F |  | -12.3%
30 | CCN(CC)C(=O)CSc1nnc(CNc2ccc(F)cc2)o1 |  | 16.3%
31 | Cc1cc(C)c(-c2cc([C@H](C)O/N=C\[C@@H](C)[C@H](OCc3ccccc3)C(C)C)on2)c(C)c1 |  | -7.16% [at 11.4 µM]
32 | CNc1ccnc(-c2ccccc2OC)n1 | 5.01 µM (active) | 
33 | O=C(CSCc1ccc(Cl)cc1)Nc1ccc2c(c1)OCCO2 | 3.98 µM (active) | 
34 | CCOc1cc(S(=O)(=O)N(Cc2ccccc2)Cc2ccccc2)c(OCC)cc1-n1cnnn1 |  | -10.1%
35 | Cc1ccc(S(=O)(=O)NCc2cccc([N+](=O)[O-])c2)cc1 |  | 1.17% [at 11.4 µM]
36 | O=C(N/N=C1\CCCc2ccccc21)c1ccc([N+](=O)[O-])cc1Cl |  | 3.67%
37 | O=C(O)c1ccc(CNCc2ccccc2)cc1 |  | 8.97% [at 11.4 µM]
38 | Cc1ccc(-n2c(-c3cc(C)n(C)n3)n[nH]c2=S)cc1 |  | -8.75%
39 | COC(=O)N1CCC2(CCCN(c3ccc(-c4ccccc4)cc3)C2)CC1 |  | -3.96%
40 | Cc1cc(C2C(C#N)=C(N)Oc3n[nH]c(C)c32)c(C)s1 (stereo not drawn) |  | -4.36%
41 | CN[C@H](CC(=O)O)C(=O)O |  | 5.67%
42 | Cc1ccc(S(=O)(=O)NC(=O)Nc2ncn[nH]2)cc1 |  | 4.38% [at 11.4 µM]

Row | SMILES | AC50 | activity, negative = inhibition
43 | CCN(CC)Cc1nc2c(c(=O)[nH]1)C1(CCCC1)Cc1ccccc1-2 |  | -51.6%
44 | CCC(C)[C@H](NC(=O)Nc1ccc(Oc2ccccc2)cc1)C(=O)O (stereo partly drawn) |  | 11.5%
45 | COc1ccc(-n2c(=O)c(-c3ccc(Cl)cc3)nc3cnc(N4CCNCC4)nc32)cc1 |  | -4.61%
46 | C[N@+]1(CCC(=O)c2ccccc2)CC[C@H]2CC[C@H](C2)C1 |  | 10.5% [at 11.4 µM]
47 | CCN1CCN(CCCNC(=O)C(NC(=O)C2CCC(C)CC2)C(C)C)CC1 (stereo not drawn) |  | 2.19%
48 | O=C(NC(NCc1ccccc1)C(Cl)(Cl)Cl)c1cccnc1 (stereo not drawn) |  | -17.4%
49 | O=C(O)/C(=C/c1c(C(=O)O)[nH]c2cc(Cl)cc(Cl)c12)c1ccccc1 |  | -0.959%
50 | CC(C)CCNC(=O)Cc1ccccc1[N+](=O)[O-] |  | -21.8%
51 | Cc1cc(N2CCOCC2)nc2ccc(Cc3ccc4nc(N5CCOCC5)cc(C)c4c3)cc12 |  | -2.88% [at 11.4 µM]
52 | CCCCOC(=O)CSc1nnc(-c2cc(OC)c(OC)c(OC)c2)o1 |  | -2.6%
53 | O=S(=O)(Nc1cccnc1Cl)c1ccc2c(c1)OCCO2 |  | 0.444%
54 | Cc1oc(-c2ccccc2F)nc1CSCC(=O)NCc1ccc2c(c1)OCO2 | 2.24 µM (active) | 
55 | COc1cccc(-n2ccnc2SCC(=O)Nc2nccs2)c1 | 12.6 µM (active) | 
56 | COc1ccc2c(c1)nc(SCC(=O)c1ccc(Br)s1)n2C | 5.01 µM (active) | 
57 | CO/N=C\[C@@H](OC)[C@H](C)/C=C\CC(=O)OC |  | 9.03% [at 11.4 µM]
58 | Cc1ccc(N=Nc2c(N)[nH]n3c(=O)c4c(nc23)CCCC4)cc1 |  | -22%
59 | CC(C)(C)CC(=O)NC(=S)Nc1ccccc1C(F)(F)F |  | -40.1%
60 | O=C(c1ccc(Oc2ccc(C(F)(F)F)cn2)cc1)N1CCN(c2ccccc2)CC1 |  | 3.28%
61 | Cc1sc2ncn(CC(=O)NCCCC(=O)N3CCN(c4ncccn4)CC3)c(=O)c2c1C |  | 0.039%
62 | COCC(=O)N1CCC2(CCCN(C(=O)Nc3ccccc3)C2)CC1 |  | 3.41%
63 | O=c1[nH]ncc2c3ccccc3n(Cc3ccccc3)c12 |  | 9.17%
